± gives the standard deviation of the averaged measurements.
Assays:
DLD1 [1] = test: cell viability (CellTiter-Glo) relative to plate median (fraction of plate median); higher = more viable cells; details: 5 µM; treatment time 24 h; reporter: 7TFP
How it was run: (§1)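 Each entry is a luminescence signal normalised to the plate median, averaged over independent replicates. The replicate count was two, and the cells were colorectal cancer lines with stable lentiviral TCF/Wnt firefly luciferase reporters exposed to library compounds at a final 5 µM for 24 h. Firefly luciferase and CellTiterGlo were measured on parallel plates.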

HCT116 = test: as above; details: 5 µM; treatment time 24 h; reporter: TCF4/Wnt
How it was run: as §1

SW480 [2] = test: as above; details: 5 µM; treatment time 24 h; reporter: 7TFP
How it was run: as §1

DLD1 [3] = test: TCF/Wnt firefly luciferase reporter signal relative to plate median (fraction of plate median); higher = higher Wnt reporter signal; details: 5 µM; treatment time 24 h; reporter: 7TFP
How it was run: as §1

SW480 [4] = test: as above; details: 5 µM; treatment time 24 h; reporter: 7TFP
How it was run: as §1

With `Clc1ccc(C(Cn2ccnc2)OCc2ccsc2Cl)c(Cl)c1` (stereo not given) as the compound, how does the cell viability (DLD1 [1]) read?
Its cell viability is 0.966 ± 0.077.

And the cell viability (HCT116)?
Its cell viability is 0.98 ± 0.085.

What about the cell viability (SW480 [2]) of the same compound?
Its cell viability is 1.005 ± 0.0071.

And the “TCF/Wnt firefly luciferase reporter signal” value (DLD1 [3])?
Its value is 0.923 ± 0.14.

And the “TCF/Wnt firefly luciferase reporter signal” value (SW480 [4])?
The value was 0.894 ± 0.023.

Which results are given for `CC1(C)[C@@H](OC(=O)CCC(=O)O)CC[C@]2(C)[C@H]3C(=O)C=C4[C@@H]5C[C@@](C)(C(=O)O)CC[C@]5(C)CC[C@@]4(C)[C@]3(C)CC[C@@H]12`?
cell viability (DLD1 [1]): 1 ± 0.011; cell viability (HCT116): 1.02 ± 0.035; cell viability (SW480 [2]): 1.06 ± 0.014; TCF/Wnt firefly luciferase reporter signal (DLD1 [3]): 1.09; TCF/Wnt firefly luciferase reporter signal (SW480 [4]): 1.01

`Clc1ccc(C(c2ccccc2Cl)C(Cl)Cl)cc1` (stereo not given) was tested. Which cell viability (DLD1 [1]) did it give?
The cell viability was 0.937 ± 0.013.

And the cell viability (HCT116)?
The cell viability was 0.895 ± 0.15.

And the cell viability (SW480 [2])?
The cell viability was 0.981 ± 0.041.

What about the “TCF/Wnt firefly luciferase reporter signal” value (DLD1 [3]) of the same compound?
The value was 1.11 ± 0.021.

And the “TCF/Wnt firefly luciferase reporter signal” value (SW480 [4])?
Its value is 1.03 ± 0.17.

For `CC(=O)N[C@@H](CC(=O)c1ccccc1N)C(=O)O` [N-Acetyl-kynurenine], which cell viability (DLD1 [1]) is on record?
Its cell viability is 1.09 ± 0.12.

And the cell viability (HCT116)?
Its cell viability is 1.12 ± 0.11.

What about the cell viability (SW480 [2]) of the same compound?
The cell viability was 1.01 ± 0.044.

And the “TCF/Wnt firefly luciferase reporter signal” value (DLD1 [3])?
Its value is 0.859 ± 0.17.

And the “TCF/Wnt firefly luciferase reporter signal” value (SW480 [4])?
Its value is 1.05 ± 0.078.

For `CCCc1nc(C(C)(C)O)c(C(=O)OCc2oc(=O)oc2C)n1Cc1ccc(-c2ccccc2-c2nnn[nH]2)cc1`, which cell viability (DLD1 [1]) is on record?
The cell viability was 0.99 ± 0.015.

And the cell viability (HCT116)?
Its cell viability is 0.978 ± 0.045.

And the cell viability (SW480 [2])?
Its cell viability is 1.01 ± 0.047.

What about the “TCF/Wnt firefly luciferase reporter signal” value (DLD1 [3]) of the same compound?
The value was 1.11 ± 0.11.

And the “TCF/Wnt firefly luciferase reporter signal” value (SW480 [4])?
The value was 1.11 ± 0.042.

For `NC1=NCCN1CC(=O)O`, which cell viability (DLD1 [1]) is on record?
The cell viability was 0.897 ± 0.036.

What about the cell viability (HCT116) of the same compound?
The cell viability was 1.03 ± 0.072.

What about the cell viability (SW480 [2]) of the same compound?
The cell viability was 0.976 ± 0.0014.

And the “TCF/Wnt firefly luciferase reporter signal” value (DLD1 [3])?
Its value is 1.06 ± 0.094.

What about the “TCF/Wnt firefly luciferase reporter signal” value (SW480 [4]) of the same compound?
The value was 0.985 ± 0.016.

With `COc1ccc(CCN(C)CCCC(C#N)(c2ccc(OC)c(OC)c2)C(C)C)cc1OC` (stereo not given) as the compound, how does the cell viability (DLD1 [1]) read?
The cell viability was 1.04 ± 0.12.

And the cell viability (HCT116)?
The cell viability was 0.971 ± 0.07.

And the cell viability (SW480 [2])?
Its cell viability is 1.02 ± 0.014.

And the “TCF/Wnt firefly luciferase reporter signal” value (DLD1 [3])?
The value was 1.01 ± 0.12.

And the “TCF/Wnt firefly luciferase reporter signal” value (SW480 [4])?
Its value is 1.03 ± 0.11.

For `CCOC(=O)OC(C)OC(=O)[C@@H]1N2C(=O)[C@@H](NC(=O)[C@H](N)c3ccccc3)[C@H]2SC1(C)C` (stereo not given in full), which cell viability (DLD1 [1]) is on record?
The cell viability was 1.05 ± 0.014.

And the cell viability (HCT116)?
Its cell viability is 1.01 ± 0.071.

And the cell viability (SW480 [2])?
The cell viability was 1.01 ± 0.014.

And the “TCF/Wnt firefly luciferase reporter signal” value (DLD1 [3])?
The value was 1.09 ± 0.12.

What about the “TCF/Wnt firefly luciferase reporter signal” value (SW480 [4]) of the same compound?
The value was 1.08 ± 0.035.

With `CCOC(=O)n1ccn(C)c1=S` as the compound, how does the cell viability (DLD1 [1]) read?
The cell viability was 0.985 ± 0.05.

And the cell viability (HCT116)?
The cell viability was 1.12.

And the cell viability (SW480 [2])?
Its cell viability is 1.01 ± 0.035.

And the “TCF/Wnt firefly luciferase reporter signal” value (DLD1 [3])?
Its value is 0.9725 ± 0.0021.

What about the “TCF/Wnt firefly luciferase reporter signal” value (SW480 [4]) of the same compound?
Its value is 1.04 ± 0.014.

How did the cell viability (DLD1 [1]) turn out when `CN1CCN(CC/C=C2/c3ccccc3Sc3ccc(S(=O)(=O)N(C)C)cc32)CC1` was run?
Its cell viability is 1.07 ± 0.078.

And the cell viability (HCT116)?
Its cell viability is 1.16 ± 0.042.

And the cell viability (SW480 [2])?
Its cell viability is 1.07 ± 0.064.

And the “TCF/Wnt firefly luciferase reporter signal” value (DLD1 [3])?
Its value is 1.11 ± 0.078.

What about the “TCF/Wnt firefly luciferase reporter signal” value (SW480 [4]) of the same compound?
The value was 0.983 ± 0.17.

`CCCCNS(=O)(=O)c1ccccc1` [N-butylbenzenesulphonamide (AB2)] was tested. Which cell viability (DLD1 [1]) did it give?
The cell viability was 0.978 ± 0.19.

What about the cell viability (HCT116) of the same compound?
Its cell viability is 1 ± 0.022.

What about the cell viability (SW480 [2]) of the same compound?
The cell viability was 0.964 ± 0.052.

And the “TCF/Wnt firefly luciferase reporter signal” value (DLD1 [3])?
Its value is 0.908 ± 0.13.

What about the “TCF/Wnt firefly luciferase reporter signal” value (SW480 [4]) of the same compound?
Its value is 0.919 ± 0.14.

`Oc1ccc([C@H]2Oc3cc(O)cc(O)c3C[C@H]2O)cc1` was tested. Which cell viability (DLD1 [1]) did it give?
The cell viability was 1.045 ± 0.0071.

And the cell viability (HCT116)?
The cell viability was 1.01 ± 0.14.

And the cell viability (SW480 [2])?
Its cell viability is 0.974 ± 0.021.

What about the “TCF/Wnt firefly luciferase reporter signal” value (DLD1 [3]) of the same compound?
Its value is 1.01 ± 0.12.

And the “TCF/Wnt firefly luciferase reporter signal” value (SW480 [4])?
Its value is 1.01 ± 0.07.

How did the cell viability (DLD1 [1]) turn out when `Cc1cc(=O)c2c(O)cc(O)c(C)c2o1` was run?
The cell viability was 0.906 ± 0.061.

What about the cell viability (HCT116) of the same compound?
The cell viability was 0.873 ± 0.034.

What about the cell viability (SW480 [2]) of the same compound?
The cell viability was 0.9105 ± 0.0035.

What about the “TCF/Wnt firefly luciferase reporter signal” value (DLD1 [3]) of the same compound?
The value was 1.25 ± 0.26.

And the “TCF/Wnt firefly luciferase reporter signal” value (SW480 [4])?
The value was 1.02 ± 0.039.

Which cell viability (DLD1 [1]) does the source give for `Nc1nc(=O)c2[nH]c(=O)cnc2[nH]1` here?
The cell viability was 1.01 ± 0.14.

What about the cell viability (HCT116) of the same compound?
Its cell viability is 1.06 ± 0.078.

What about the cell viability (SW480 [2]) of the same compound?
Its cell viability is 0.954 ± 0.018.

And the “TCF/Wnt firefly luciferase reporter signal” value (DLD1 [3])?
Its value is 0.981 ± 0.098.

And the “TCF/Wnt firefly luciferase reporter signal” value (SW480 [4])?
Its value is 0.987 ± 0.075.

Reference: the supplement of paper PMC6522484
